# Results reported in PubChem BioAssay (NCATS).
# Records with an inconclusive call do not appear. Activity calls are given as the source filed them. Unless noted, calls follow the shape of the dose curve; as a rule, active = well fitted curve in either direction with a large enough effect (not every such curve was filed as active); inconclusive = small, poorly fitted or top-dose-only effect, or another doubt; inactive = flat fitted curve, though single readings scatter.
# Experiments:
# [1] = target: Lysosomal acid glucosylceramidase (Homo sapiens) (UniProt P04062); test: Glucocerebrosidase-p2 (AID 348; in the data active = potency below about 10 µM; also: potency is read from the fitted curve at half-maximal effect); conditions: purified GBA, blue fluorogenic substrate, 40 min
# Chain of Lysosomal acid glucosylceramidase (Homo sapiens) (P04062 whole entry, looked up): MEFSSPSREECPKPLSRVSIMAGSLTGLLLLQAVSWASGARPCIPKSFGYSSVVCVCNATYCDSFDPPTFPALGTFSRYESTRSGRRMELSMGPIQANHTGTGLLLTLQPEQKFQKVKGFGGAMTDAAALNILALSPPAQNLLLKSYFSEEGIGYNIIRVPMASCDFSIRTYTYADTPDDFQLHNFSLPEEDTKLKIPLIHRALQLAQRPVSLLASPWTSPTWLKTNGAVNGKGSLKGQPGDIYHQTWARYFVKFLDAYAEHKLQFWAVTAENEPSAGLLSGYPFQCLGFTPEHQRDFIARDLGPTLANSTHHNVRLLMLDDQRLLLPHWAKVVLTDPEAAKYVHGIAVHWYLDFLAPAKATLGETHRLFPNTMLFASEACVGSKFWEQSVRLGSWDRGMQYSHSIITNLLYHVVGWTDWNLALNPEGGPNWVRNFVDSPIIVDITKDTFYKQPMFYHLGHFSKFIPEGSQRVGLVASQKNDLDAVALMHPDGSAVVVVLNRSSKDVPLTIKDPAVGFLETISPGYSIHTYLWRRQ
# Summary of the method: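 Compounds titrated from 0.6 nM upwards against 0.2 nM enzyme in pH 5.9 citric acid/KH2PO4, taurocholate, tween-20; blue fluorogenic substrate 80 uM, 40 min room temperature, stopped and read Ex 365/Em 440 for AC50.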
# [2] = AP1 Signaling Pathway (AID 357); conditions: ME-180 AP-1-bla reporter, EGF-induced, beta-lactamase ratio, 5 h; at 7.69 µM (top of the series) unless noted; also: % is scaled to controls: 0 for no effect and ±100 for the full control effect
# Summary of the method: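 AP-1-bla ME-180 cells with beta-lactamase reporter under AP-1 response element, stimulated with EC50 EGF; compounds titrated, 5 hours at 37 degrees Celsius. CCF4 read at 460/530 nm ratio; positive and negative modulators judged by AC50.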
# [3] = target: Cytochrome P450 1A2 (Homo sapiens) (UniProt P05177); test: p450-cyp1a2 (AID 410; calls by dose curve; also: potency is read from the fitted curve at half-maximal effect;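 as to activity change, negative = inhibition: -100% = full effect of reference inhibitor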); conditions: recombinant CYP1A2, luciferin-ME demethylation, luminescence; series mostly up to 57 µM
# Chain of Cytochrome P450 1A2 (Homo sapiens) (P05177 whole entry, looked up): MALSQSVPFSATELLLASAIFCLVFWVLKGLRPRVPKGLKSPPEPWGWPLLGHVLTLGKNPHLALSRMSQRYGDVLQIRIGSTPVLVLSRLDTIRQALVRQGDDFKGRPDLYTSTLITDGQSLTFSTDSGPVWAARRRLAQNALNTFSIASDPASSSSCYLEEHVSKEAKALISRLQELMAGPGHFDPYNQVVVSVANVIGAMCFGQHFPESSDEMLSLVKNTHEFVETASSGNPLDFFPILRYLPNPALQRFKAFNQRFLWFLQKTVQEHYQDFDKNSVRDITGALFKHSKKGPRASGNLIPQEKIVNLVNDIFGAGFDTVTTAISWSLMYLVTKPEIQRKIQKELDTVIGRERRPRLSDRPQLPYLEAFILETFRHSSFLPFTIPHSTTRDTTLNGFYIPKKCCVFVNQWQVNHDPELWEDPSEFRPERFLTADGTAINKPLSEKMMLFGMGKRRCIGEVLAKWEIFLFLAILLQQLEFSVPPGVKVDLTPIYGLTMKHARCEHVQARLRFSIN
# Summary of the method: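 Human CYP1A2 (20nM) demethylated Luciferin-ME at its Km (100uM) in 100mM KPO4. After 10 min compound preincubation, NADPH regeneration ran the reaction 60 min at room temperature. Luciferin was read by luminescence, normalized to 57 uM furafylline.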
# [4] = NFAT Signaling Pathway (AID 444); conditions: Jurkat NFAT-bla M1, carbachol, beta-lactamase ratio, 5 h; at 7.69 µM (top of the series) unless noted;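 also: carbachol stimulus at about its EC50 of 1 µM final; % is scaled to controls: 0 for no effect and ±100 for the full control effect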
# Summary of the method: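 Jurkat cells with NFAT-driven β-lactamase reporter and co-expressed M1 receptor, stimulated with carbachol (final 1 uM, ~EC50), compound titration, 5 h at 37 °C. CCF4 loaded 1 h at RT; 460/530 nm ratio gave %activity and AC50.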
# [5] = Stat Signaling Pathway (AID 446); conditions: ME-180 SIE beta-lactamase reporter, IL-6 stimulated, 5 h; at 7.69 µM (top of the series) unless noted;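 also: ME-180 cervical cancer cells given 40 pM IL-6 alongside compound; SIE-controlled beta-lactamase reporter measured as 460/530 nm FRET emission ratio; % is scaled to controls: 0 for no effect and ±100 for the full control effect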
# Summary of the method: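 Screening format detects activators and inhibitors alike: ME-180 SIE-bla cells stimulated at 40 pM IL-6 for 5 hrs with compound, then dual-emission beta-lactamase read at 405 nm excitation.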
# [6] = target: Glucocorticoid receptor (Homo sapiens) (UniProt P04150); test: GR-EFC Redistribution (AID 451; calls by dose curve; also: potency is read from the fitted curve at half-maximal effect); conditions: CHO-K1 GR-EFC translocation, beta-gal luminescence, 2 h
# Chain of Glucocorticoid receptor (Homo sapiens) (P04150 whole entry, looked up, the tested form may be a part): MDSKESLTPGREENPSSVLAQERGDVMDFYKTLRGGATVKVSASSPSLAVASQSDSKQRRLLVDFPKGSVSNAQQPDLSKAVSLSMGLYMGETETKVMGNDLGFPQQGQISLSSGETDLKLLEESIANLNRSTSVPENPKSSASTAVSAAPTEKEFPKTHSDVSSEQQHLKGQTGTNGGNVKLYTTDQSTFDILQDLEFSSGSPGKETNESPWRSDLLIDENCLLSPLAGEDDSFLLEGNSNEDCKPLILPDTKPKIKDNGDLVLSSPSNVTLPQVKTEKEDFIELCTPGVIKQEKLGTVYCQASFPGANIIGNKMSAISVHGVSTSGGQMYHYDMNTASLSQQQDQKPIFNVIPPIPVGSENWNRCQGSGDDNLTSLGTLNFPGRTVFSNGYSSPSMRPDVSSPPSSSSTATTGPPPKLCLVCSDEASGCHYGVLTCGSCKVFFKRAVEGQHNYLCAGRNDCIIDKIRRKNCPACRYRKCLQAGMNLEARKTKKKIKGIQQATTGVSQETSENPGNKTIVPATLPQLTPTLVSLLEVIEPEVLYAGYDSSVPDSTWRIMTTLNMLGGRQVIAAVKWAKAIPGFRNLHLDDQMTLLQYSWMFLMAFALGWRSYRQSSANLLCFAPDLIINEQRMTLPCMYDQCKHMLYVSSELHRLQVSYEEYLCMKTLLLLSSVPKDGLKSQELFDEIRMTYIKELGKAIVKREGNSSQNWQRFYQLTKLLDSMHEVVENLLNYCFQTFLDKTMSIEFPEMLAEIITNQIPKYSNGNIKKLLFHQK
# Summary of the method: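 CHO-K1 cells expressing nuclear EA and GR-ED fragments of b-gal; compounds titrated up to 46 uM final, 2 h at 37 C. GR nuclear translocation read as complemented b-gal luminescence after 1 h RT detection.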
# [7] = target: Mitogen-activated protein kinase 10 (Mus musculus) (UniProt Q61831); test: JNK3 AlphaScreen Assay (AID 530); conditions: JNK3 lysate, c-Jun phosphorylation; series mostly up to 57.1 µM;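 also: kinase came from lysate of stimulated human HepG2 cells; signal reports phosphorylation of biotinylated GST-cJun 1-79 at Ser73 with 10 µM ATP; % is scaled to controls: 0 for no effect and ±100 for the full control effect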
# Summary of the method: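 qHTS format: compounds tested as titrations against IL-1beta/TNF-alpha-activated HepG2 lysate JNK3 with biotin-GST-cJun substrate and 10 uM ATP at room temperature. Loss of anti-phospho-cJun AlphaScreen signal indicates inhibition.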
# [8] = target: 3',5'-cyclic-AMP phosphodiesterase 4B (Homo sapiens) (UniProt Q07343); test: qHTS Assay for Inhibitors of PDE-IV (AID 607; active = well fitted activation curve with a large enough effect in the main read-out, with a control signal flat, not every such curve was filed as active; also: % of control where 0% means no effect); conditions: HEK293 ACTOne CNG channel cells, membrane potential fluorescence; series mostly up to 22.9 µM
# Chain of 3',5'-cyclic-AMP phosphodiesterase 4B (Homo sapiens) (Q07343 whole entry, looked up): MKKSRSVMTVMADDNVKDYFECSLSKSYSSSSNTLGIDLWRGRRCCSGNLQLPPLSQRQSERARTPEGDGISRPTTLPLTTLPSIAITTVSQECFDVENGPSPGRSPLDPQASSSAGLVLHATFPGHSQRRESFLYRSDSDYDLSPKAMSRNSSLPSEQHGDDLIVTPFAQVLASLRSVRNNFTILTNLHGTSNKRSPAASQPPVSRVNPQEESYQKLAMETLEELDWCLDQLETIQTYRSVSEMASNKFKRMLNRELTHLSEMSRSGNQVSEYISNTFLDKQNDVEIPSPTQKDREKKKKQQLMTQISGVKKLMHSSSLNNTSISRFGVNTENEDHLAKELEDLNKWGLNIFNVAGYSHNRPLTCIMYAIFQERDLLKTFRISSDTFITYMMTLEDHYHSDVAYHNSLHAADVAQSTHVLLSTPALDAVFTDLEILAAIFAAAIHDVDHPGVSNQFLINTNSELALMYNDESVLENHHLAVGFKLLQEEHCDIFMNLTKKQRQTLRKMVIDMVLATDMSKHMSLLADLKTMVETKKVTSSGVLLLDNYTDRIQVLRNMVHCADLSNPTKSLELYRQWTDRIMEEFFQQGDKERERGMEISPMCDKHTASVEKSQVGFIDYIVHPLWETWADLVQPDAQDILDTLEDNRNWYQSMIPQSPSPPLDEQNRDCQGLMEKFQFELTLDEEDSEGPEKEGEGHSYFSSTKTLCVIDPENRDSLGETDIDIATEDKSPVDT
# Summary of the method: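 The readout is membrane depolarisation from a cAMP-sensing CNG channel, detected with a potential dye at ex 535/em 590. Cells were HEK293-derived (endogenous PDE-IV) at 1000 cells/well, titrated up to 22.9 uM final.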
# [9] = target: Cytochrome P450 3A4 (Homo sapiens) (UniProt P08684); test: qHTS Assay for Activators of Cytochrome P450 3A4 (AID 885; active = well fitted curve in the direction sought with a large enough effect; an effect the other way counts as inactive or inconclusive; also: nearly all actives have a fitted effect of over 65% in size; also: potency is read from the fitted curve at half-maximal effect); conditions: recombinant CYP3A4, Luciferin-PPXE luminescence, 60 min; series mostly up to 57.1 µM
# Chain of Cytochrome P450 3A4 (Homo sapiens) (P08684 whole entry, looked up): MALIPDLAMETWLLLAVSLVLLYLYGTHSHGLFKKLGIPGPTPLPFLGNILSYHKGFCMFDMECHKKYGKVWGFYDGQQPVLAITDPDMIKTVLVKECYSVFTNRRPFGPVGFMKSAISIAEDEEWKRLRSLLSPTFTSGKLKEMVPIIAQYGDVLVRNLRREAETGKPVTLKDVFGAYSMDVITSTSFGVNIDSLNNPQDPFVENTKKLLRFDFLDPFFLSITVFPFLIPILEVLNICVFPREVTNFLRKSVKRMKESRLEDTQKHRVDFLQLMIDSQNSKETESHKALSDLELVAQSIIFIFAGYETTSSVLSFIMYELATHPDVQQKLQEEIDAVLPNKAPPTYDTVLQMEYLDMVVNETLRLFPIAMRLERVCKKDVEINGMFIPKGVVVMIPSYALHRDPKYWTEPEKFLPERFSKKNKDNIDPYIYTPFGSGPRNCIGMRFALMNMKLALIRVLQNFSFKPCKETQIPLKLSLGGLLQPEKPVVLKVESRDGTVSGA
# Summary of the method: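 Steps: enzyme/substrate mix dispensed; compound added, 10 min RT; NADPH regeneration solution added, 60 min RT; luciferin detection buffer stops reaction; 20 min later luminescence measured.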
# [10] = target: Cytochrome P450 2D6 (Homo sapiens) (UniProt P10635); test: qHTS Assay for Inhibitors and Substrates of Cytochrome P450 2D6 (AID 891; active = well fitted curve in the direction sought with a large enough effect; an effect the other way counts as inactive or inconclusive; also: potency is read from the fitted curve at half-maximal effect; nearly all actives have a fitted effect of over 60% in size); conditions: recombinant CYP2D6, luciferin-ME EGE luminescence; series mostly up to 57.1 µM
# Chain of Cytochrome P450 2D6 (Homo sapiens) (P10635 whole entry, looked up): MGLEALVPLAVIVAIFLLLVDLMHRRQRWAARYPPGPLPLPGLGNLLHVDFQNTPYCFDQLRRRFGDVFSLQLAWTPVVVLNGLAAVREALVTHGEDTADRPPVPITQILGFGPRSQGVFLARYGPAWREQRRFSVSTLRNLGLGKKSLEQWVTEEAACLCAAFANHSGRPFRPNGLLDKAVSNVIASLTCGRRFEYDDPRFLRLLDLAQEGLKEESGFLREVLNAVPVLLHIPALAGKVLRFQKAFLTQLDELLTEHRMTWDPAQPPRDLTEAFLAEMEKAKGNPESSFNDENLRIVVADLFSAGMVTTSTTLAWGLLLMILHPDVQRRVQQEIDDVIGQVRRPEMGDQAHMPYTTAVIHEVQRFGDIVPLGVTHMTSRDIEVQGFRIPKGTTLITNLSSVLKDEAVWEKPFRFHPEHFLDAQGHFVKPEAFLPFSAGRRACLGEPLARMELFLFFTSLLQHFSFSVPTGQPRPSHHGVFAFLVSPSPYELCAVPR
# Summary of the method: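 Human CYP2D6 (5 nM) with 30 uM Luciferin-ME EGE (at Km) in 100 mM KPO4, compound preincubated 10 min, then NADPH regeneration system for 60 min at room temperature. Luciferin read by luminescence; normalized to 1.43 uM quinidine.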
# [11] = qHTS Assay for Lipid Storage Modulators (AID 1519; calls by dose curve); conditions: Drosophila S3 cells, BODIPY lipid droplet/cell ratio, laser cytometry, cells loaded with oleic acid; for activity change, negative = inhibition: at 57.5 µM (top of the series)
# Summary of the method: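 Cells seeded at 5,000 per well were treated with compounds over a concentration series and loaded with oleic acid (400 uM, as added). Lipid droplet fluorescence (488 nm excitation, 500-530 nm channel) was read by laser-scanning cytometry and normalized to 20 uM Triacsin C.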
# [12] = Primary qHTS for small molecule stabilizers of the endoplasmic reticulum resident proteome: Secreted ER Calcium Modulated Protein (SERCaMP) assay (AID 1508630; active = well fitted curve in the direction sought with a large enough effect; an effect the other way counts as inactive or inconclusive; also: % is scaled to controls: 0 for no effect and ±100 for the full control effect); conditions: SH-SY5Y GLuc-SERCaMP (Gaussia luciferase released on ER calcium loss) secretion, thapsigargin, luminescence; series mostly up to 38.4 µM
# Summary of the method: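 GLuc-SERCaMP-expressing SH-SY5Y cells, pretreated 16 h with compound, are challenged with thapsigargin to empty ER calcium stores; after 4 h, coelenterazine is added directly to the medium and luminescence is imaged.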
# [13] = target: Cytochrome P450 2C19 (Homo sapiens) (UniProt P33261); test: qHTS Assay for Inhibitors and Substrates of Cytochrome P450 2C19 (AID 899; active = well fitted curve in the direction sought with a large enough effect; an effect the other way counts as inactive or inconclusive; also: nearly all actives have a fitted effect of over 60% in size; also: potency is read from the fitted curve at half-maximal effect); conditions: recombinant CYP2C19, luciferin-H EGE luminescence; series mostly up to 57.1 µM
# Chain of Cytochrome P450 2C19 (Homo sapiens) (P33261 whole entry, looked up): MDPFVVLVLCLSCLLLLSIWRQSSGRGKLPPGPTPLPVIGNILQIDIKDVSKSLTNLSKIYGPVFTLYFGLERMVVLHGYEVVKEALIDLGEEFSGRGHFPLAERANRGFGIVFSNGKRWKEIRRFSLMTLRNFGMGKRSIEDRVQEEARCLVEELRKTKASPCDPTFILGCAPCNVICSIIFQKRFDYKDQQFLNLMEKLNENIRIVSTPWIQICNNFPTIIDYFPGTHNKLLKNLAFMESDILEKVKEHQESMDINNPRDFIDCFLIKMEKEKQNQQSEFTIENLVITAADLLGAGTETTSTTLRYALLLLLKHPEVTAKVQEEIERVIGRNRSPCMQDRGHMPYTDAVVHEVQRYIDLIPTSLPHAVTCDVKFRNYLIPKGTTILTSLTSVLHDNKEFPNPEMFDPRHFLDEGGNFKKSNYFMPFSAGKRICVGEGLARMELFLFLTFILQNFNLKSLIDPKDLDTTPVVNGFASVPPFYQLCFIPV
# Summary of the method: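 Luminescent read-out of luciferin formed from Luciferin-H EGE (10uM, equal to KM). Enzyme 5nM in 50mM KPO4; compound added, 10 min at 37C, then NADPH regenerating system for 60 min at 37C. Full inhibition defined by 57uM ketoconazole.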
# [14] = qHTS Assay for Identification of Small Molecule Agonists for Hypoxia Response Element Signaling Pathway (AID 914; active = well fitted activation curve with a large enough effect in the signal ratio, with a control signal flat, not every such curve was filed as active; the % refers to the signal ratio; also: % of control where 0% means no effect); conditions: ME-180 HRE-bla reporter, beta-lactamase ratio, CoCl2, 17 h; activation: stronger effect = higher value
# Summary of the method: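 ME-180 cells carrying an HRE-driven beta-lactamase reporter were treated with compounds in a titration series plus an EC50 level of CoCl2 for 17 h at 37 degrees Celsius; CCF4 readout as the 460nm/530nm ratio gave AC50 values.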
# [15] = measured here: cell count channel max response
# [16] = measured here: lipid channel max response
Structure (SMILES),Potency [1],"activity change, negative = inhibition [2]",Potency [3],"activity change, negative = inhibition [4]","activity, negative = inhibition [5]",Potency [6],outcome [7],Potency [8],Potency [9],Potency [10],"activity change, negative = inhibition [11]","max response [11, 15] [%]","max response [11, 16] [%]",Potency [12],Potency [13],activation [14]
O=C(c1ccco1)N1CCC2(CC1)CN(C(c1ccccc1)c1ccccc1)C2,> 11.4 µM (inactive),-3.72% (inactive),inactive,11% (inactive),-4.65% (inactive),> 46 µM (inactive),inactive,inactive,10 µM (active),1.26 µM (active),2.1% (inactive),5.15,9.48,inactive,–,–
Cn1cccc1C(=O)N1CCC[C@@]2(CCN(Cc3cc(C(F)(F)F)cc(C(F)(F)F)c3)C2)C1,> 11.4 µM (inactive),8.92% (inactive),inactive,7.04% (inactive),8.87% (inactive),> 46 µM (inactive),inactive,inactive,inactive,3.98 µM (active),-3.99% (inactive),-0.0419,-1.35,inactive,–,–
O=C(c1ccco1)N1CCC[C@@]2(CCN(Cc3ccccc3)C2)C1,> 11.4 µM (inactive),-5.26% (inactive),inactive,-3.82% (inactive),-7.43% (inactive),> 46 µM (inactive),inactive,inactive,inactive,2 µM (active),2.21% (inactive),-0.541,7.17,inactive,–,–
O=C(c1ccncc1)N1CCC2(CC1)CCN(C(c1ccccc1)c1ccccc1)CC2,> 11.4 µM (inactive),-0.963% (inactive),12.6 µM (active),-18.3% (inactive),5% (inactive),> 46 µM (inactive),inactive,inactive,–,3.16 µM (active),2.53% (inactive),0.243,4.49,inactive,–,–
O=C(Oc1ccccc1)N1CCC[C@@]2(CCN(c3ncccn3)C2)C1,> 11.4 µM (inactive),2.93% (inactive),12.6 µM (active),-0.482% (inactive),9% (inactive),> 46 µM (inactive),inactive,inactive,inactive,–,4.5% (inactive),8.9,17.1,inactive,2.51 µM (active),–
CC(=O)N1CCC2(CC1)CCN(C(=O)Nc1cccc(F)c1)CC2,> 11.4 µM (inactive),-10.4% (inactive),inactive,8.58% (inactive),-7.06% (inactive),> 46 µM (inactive),inactive,inactive,–,3.16 µM (active),3% (inactive),11,16.9,inactive,–,–
CN(C)c1ncc2ncc(=O)n(Cc3ccc(F)cc3)c2n1,> 11.4 µM (inactive),-9.88% (inactive),3.98 µM (active),4.28% (inactive),-10.9% (inactive),> 46 µM (inactive),inactive,inactive,inactive,–,2.54% (inactive),6.58,11.9,inactive,3.16 µM (active),–
Cn1cccc1C(=O)N1CCC[C@@]2(CCN(c3ccncc3)C2)C1,> 11.4 µM (inactive),-2.65% (inactive),12.6 µM (active),-12.6% (inactive),7.16% (inactive),> 46 µM (inactive),inactive,inactive,inactive,–,-3.31% (inactive),-3.32,-4.8,inactive,6.31 µM (active),–
CC(C)NC(=O)N1CCCC2(CCN(C(=O)c3cc(C(F)(F)F)cc(C(F)(F)F)c3)CC2)C1,> 11.4 µM (inactive),-19.4% (inactive),inactive,11.4% (inactive),-13.3% (inactive),> 46 µM (inactive),inactive,inactive,inactive,–,-6.13% (inactive),16.6,12,inactive,–,-9.04% (inactive)
COc1ccccc1CN1CCC2(CC1)CCN(C(C)=O)CC2,> 11.4 µM (inactive),-6.68% (inactive),inactive,-28.3% (inactive),0.91% (inactive),> 46 µM (inactive),inactive,inactive,–,5.01 µM (active),0.897% (inactive),3.13,3.76,inactive,–,–
COCC(=O)N1CCC[C@@]2(CCN(C(=O)Nc3cccc(F)c3)C2)C1,> 11.4 µM (inactive),-14.2% (inactive),inactive,9.68% (inactive),-1.05% (inactive),> 46 µM (inactive),inactive,inactive,inactive,–,2.12% (inactive),19.2,23.6,inactive,–,8.24% (inactive)
CC(=O)N1CCC2(CC1)CN(c1ccccc1)C2,> 11.4 µM (inactive),10.4% (inactive),inactive,3.05% (inactive),10.3% (inactive),> 46 µM (inactive),inactive,inactive,–,–,6.65% (inactive),16.4,26.6,inactive,inactive,–
COc1ccc(NC(=O)N2CC3(CCN(C(C)=O)CC3)C2)cc1,> 11.4 µM (inactive),8.48% (inactive),inactive,-0.444% (inactive),-0.267% (inactive),> 46 µM (inactive),inactive,inactive,–,–,3.83% (inactive),13.9,23.3,inactive,–,-8.17% (inactive)
